Where “and” joins values, the source holds several entries; their conditions need not be identical. Equal values may be shown once. Values without a mark were called inactive. Inconclusive results are not listed. Where a call stands in place of a potency, no number is given. Calls of active or inactive are those of the source. Unless noted, calls follow the shape of the dose curve; as a rule, active = well fitted curve in the direction sought with a large enough effect; inconclusive = small, poorly fitted or top-dose-only effect, or another doubt; inactive = no such curve, though single readings can be large; an effect the other way counts as inactive or inconclusive.

The text below walks through data of PubChem BioAssay (Tox21).

The first assay can be described thus: qHTS assay to identify small molecule phospholipidosis (PLD) inducers (AID 1259344). As to conditions: HepG2 phospholipidosis, LipidTOX Red imaging, 24 h; series mostly up to 38.3 µM. The method, boiled down: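 Phospholipidosis is scored by imaging LipidTOX-stained pits in HepG2 cells exposed to compound for 24 h at 37 C; pit counts and integrated intensities per well and per cell serve as outputs.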
`CCC(O)c1ccccc1` (stereo not drawn): the Potency result was “inactive”. Still for that read-out and setting: to `CCCCC[C@H](O)/C=C/[C@@H]1[C@@H](C/C=C\CCCC(=O)O)[C@@H](O)C[C@H]1O` belongs “inactive”; to `CC(C)NCC1CCc2cc(CO)c([N+](=O)[O-])cc2N1` (stereo not drawn), “inactive”.

Consider `CC(C)(COP(=O)(O)OP(=O)(O)OC[C@H]1O[C@@H](n2cnc3c(N)ncnc32)[C@H](O)[C@@H]1OP(=O)(O)O)C(O)C(=O)NCCC(=O)NCCS` (stereo partly drawn), for which the Potency entry was “inactive”. The same measure, in the same setting: as for `O=C(O)[C@@H]1C[C@H](CP(=O)(O)O)CCN1`, the entry is “inactive”; as for `FC(F)(F)COCC(F)(F)F`, “inactive”.

As for `O=C(CCCN1CCN2CCCC2C1)c1ccc(F)cc1` (stereo not drawn), the Potency result is “inactive”. In the case of `CC12CCC(C[N+](C)(CCC[N+](C)(C)C)C1)C2(C)C` (stereo not drawn), the Potency entry was “inactive”. As to `Nc1ccc(N)c([N+](=O)[O-])c1`, the Potency entry was “inactive”. The same measure, in the same setting: as for `O=C1CC[C@@H](C(=O)N[C@H]2C[C@@H]2c2ccccc2)N1`, the entry is “inactive”; as for `O=C1[O][Bi][O]c2ccccc21`, “inactive”. Same read-out and setting: to `C/C(=C(/CCO)SSCC1CCCO1)N(C=O)Cc1cnc(C)nc1N` (stereo not drawn) belongs “inactive”. On the same count and under the same terms, to `CCN(CC)C(=O)[C@]1(c2ccccc2)C[C@@H]1CN` belongs “inactive”. With `Nc1c(CC(=O)O)cccc1C(=O)c1ccccc1`, the PLD induction was -2.85% [at 7.66 µM] and -2.33% [at 7.66 µM]. For `CC(C)C[C@H](NC(=O)[C@@H](COC(C)(C)C)NC(=O)[C@H](Cc1ccc(O)cc1)NC(=O)[C@H](CO)NC(=O)[C@H](Cc1c[nH]c2ccccc12)NC(=O)[C@H](Cc1cnc[nH]1)NC(=O)[C@@H]1CCC(=O)N1)C(=O)N[C@@H](CCCN=C(N)N)C(=O)N1CCC[C@H]1C(=O)NNC(N)=O`, the Potency entry is “inactive”. In the case of `CC(C)(Oc1ccc(C2CCCc3ccccc32)cc1)C(=O)O` (stereo not drawn), the Potency result is “inactive”. The same measure, in the same setting: to `CC(C)C[C@@H](NC(=O)[C@@H](O)[C@H](N)Cc1ccccc1)C(=O)O` belongs “inactive”. The same measure, in the same setting: as for `CC(=O)NC[C@H]1CN(c2ccc(N3CCOCC3)c(F)c2)C(=O)O1`, the entry is “inactive”.

Take `CC(C)CCC[C@@H](C)[C@H]1CC[C@H]2[C@@H]3CC=C4C[C@@H](O)CC[C@]4(C)[C@H]3CC[C@]12C`: the Potency result was “inactive”. Still for that read-out and setting: to `C=C(Nc1ccc(OCC)cc1)Nc1ccc(OCC)cc1` belongs “inactive”. Still for that read-out and setting: to `O=C(O)c1ccccn1` belongs “inactive”. Same read-out and setting: to `Nc1nc(/C(=C/CC(=O)O)C(=O)N[C@@H]2C(=O)N3C(C(=O)O)=CCS[C@H]23)cs1` belongs “inactive”; to `CC1CCCC(C)N1NC(=O)c1ccc(Cl)c(S(N)(=O)=O)c1` (stereo not drawn), “inactive”.

The next assay is described as follows: qHTS assay to identify small molecule HDAC inhibitors (AID 1259364; active = well fitted curve in the direction sought with a large enough effect in the repeat runs; an effect the other way counts as inactive or inconclusive; also: top concentration of the series differs between compounds; nearly all actives have a fitted effect of over 45% in size). Conditions: HCT-116 HDAC-Glo I/II luminescence, 2 h; series mostly up to 92.4 µM. The method, boiled down:
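Wild-type HCT-116 cells were plated overnight, exposed to compounds for 2 h at 37 °C, then given HDAC-Glo class I/II luminogenic reagent for 30 min at room temperature before luminescence was read.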
`CC(=O)N(C)C`: the Potency entry was “inactive”.

For the compound `Nc1ccc(N)c([N+](=O)[O-])c1`, the Potency result is “inactive”.

Take `CCCCCCCC1CCC(=O)O1` (stereo not drawn): the Potency result was “inactive”. Same read-out and setting: as for `COc1ccc2ccccc2c1`, the entry is “inactive”.

Consider `CS(=O)(=O)c1ccc([C@@H](CC2CCCC2)C(=O)Nc2cnccn2)cc1Cl`, for which the Potency result is “inactive”.

A short description of a further assay: qHTS assay to identify small molecule agonists of the sonic hedgehog signaling (Shh) pathway (AID 1259368; calls by dose curve; also: nearly all actives have a fitted effect of over 15% in size). Conditions: NIH/3T3 Gli1-Luc reporter, luciferase, 24 h; series mostly up to 92.4 µM. The method, boiled down: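 NIH/3T3-derived 3T3Gli1-Luc cells carrying a stably integrated Gli1 response element–firefly luciferase reporter were plated, left 4 hr at 37 C, then given compounds in DMSO for 24 hr. Luminescence was read 30 min after adding luciferase reagent.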
Consider `Nc1ccc(N)c([N+](=O)[O-])c1`, for which the Potency result is “inactive”. Regarding `O=C1Cc2ccccc2C1`, the Potency result was “inactive”. Regarding `CCCCCCCC1CCC(=O)O1` (stereo not drawn), the Potency result was “inactive”.

As to `COc1ccc2ccccc2c1`, the Potency result was “inactive”.

As to `CS(=O)(=O)c1ccc([C@@H](CC2CCCC2)C(=O)Nc2cnccn2)cc1Cl`, the Potency entry is “inactive”.
